Experimental data reported in PubChem BioAssay AID1159580 (chemical genetic matrix, 2015).
Values joined by “and” are separate entries in the source; they are usually repeats but may differ in a detail not shown here. Equal values may be shown once. Hit rate of the full screen: of about 5,500 compounds, about 2,000 (36%) were called active. About 18% were inconclusive and are not listed. No stated cut-off is given here; in the data, active means normalized growth mostly below about 0.91 (no sharp cut-off); inconclusive means no clear call, values can overlap the other calls; inactive means mostly above about 0.92. The list shows a part of the results.

Assay: chemical genetic growth profiling, strain panel (AID 1159580);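 further: tested at 20 µM; growth read once vehicle control cultures reached saturation at 30 °C; 1 = growth at the plate median or of vehicle wells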
Settings: S. cerevisiae deletion strains, growth OD

Measured: normalized growth

CC1(C)CC2C1CCC1(C)OC1CCC2(C)O (centres undefined)
inactive: locus YAL013W, strain DEP1, stronger effect = lower value 1.02 | locus YAL021C, strain ccr4, stronger effect = lower value 1.01 | locus YAL026C, strain drs2, stronger effect = lower value 1.05 | locus YAL030W, strain snc1, stronger effect = lower value 1.03 | locus YBL061C, strain skt5, stronger effect = lower value 1.04 | locus YBR009C, strain hhf1, stronger effect = lower value 1.06 | locus YBR021W, strain FUR4, stronger effect = lower value 1.01 | locus YBR023C, strain chs3, stronger effect = lower value 1.05 | locus YBR171W, strain sec66, stronger effect = lower value 1.06 | locus YBR229C, strain ROT2, stronger effect = lower value 1 | locus YBR231C, strain swc5, stronger effect = lower value 1.04 | locus YBR279W, strain paf1, stronger effect = lower value 1.03 | locus YCL011C, strain gbp2, stronger effect = lower value 1.04 | locus YCL016C, strain dcc1, stronger effect = lower value 1.03 | locus YCL029C, strain bik1, stronger effect = lower value 1.03 | locus YCL061C, strain MRC1, stronger effect = lower value 1.04 | locus YCL069W, strain vba3, stronger effect = lower value 1.04 | locus YCR088W, strain abp1, stronger effect = lower value 1.04 | locus YDL005C, strain med2, stronger effect = lower value 1.03 | locus YDL035C, strain GPR1, stronger effect = lower value 1.03 | locus YDL040C, strain nat1, stronger effect = lower value 1.03 | locus YDL074C, strain BRE1, stronger effect = lower value 1.07 | locus YDL101C, strain DUN1, stronger effect = lower value 1.03 | locus YDL185W, strain tfp1, stronger effect = lower value 1.01 | locus YDL192W, strain arf1, stronger effect = lower value 1.03 | locus YDR001C, strain nth1, stronger effect = lower value 1.03 | locus YDR069C, strain doa4, stronger effect = lower value 1.06 | locus YDR101C, strain arx1, stronger effect = lower value 0.987 | locus YDR137W, strain rgp1, stronger effect = lower value 1.07 | locus YDR159W, strain sac3, stronger effect = lower value 1.11 | locus YDR162C, strain NBP2, stronger effect = lower value 1.06 | locus YDR195W, strain ref2 1.01 | locus YDR297W, strain sur2, stronger effect = lower value 1.05 | locus YDR318W, strain mcm21, stronger effect = lower value 1.04 | locus YDR334W, strain swr1, stronger effect = lower value 1.04 | locus YDR335W, strain msn5, stronger effect = lower value 1.04 | locus YDR388W, stronger effect = lower value 1.02 | locus YDR392W, strain spt3, stronger effect = lower value 1.01 | locus YDR502C, strain sam2, stronger effect = lower value 1.06 | locus YEL003W, strain gim4, stronger effect = lower value 1.04 | locus YEL037C, strain rad23, stronger effect = lower value 1.03 | locus YEL061C, strain CIN8 (second series), stronger effect = lower value 1.03 | locus YEL061C, strain CIN8, stronger effect = lower value 1.02 | locus YER015W, strain faa2, stronger effect = lower value 1.04 | locus YER016W, strain bim1, stronger effect = lower value 1.04 | locus YER110C, stronger effect = lower value 1.01 | locus YER111C, strain swi4, stronger effect = lower value 1.03 | locus YER155C, strain BEM2 (second series), stronger effect = lower value 1.07 | locus YER155C, strain BEM2, stronger effect = lower value 1.03 | locus YER167W, strain BCK2, stronger effect = lower value 1.01 | locus YFR010W, strain ubp6, stronger effect = lower value 1.05 | locus YGL078C, strain dbp3, stronger effect = lower value 1.02 | locus YGL086W, strain mad1, stronger effect = lower value 1.02 | locus YGL167C, strain pmr1, stronger effect = lower value 1.03 | locus YGL173C, strain kem1, stronger effect = lower value 1.06 | locus YGL227W, strain vid30, stronger effect = lower value 1.03 | locus YGL240W, strain doc1, stronger effect = lower value 1.04 | locus YGL248W, strain PDE1, stronger effect = lower value 1.05 | locus YGL253W, strain hxk2, stronger effect = lower value 1.07 | locus YGR135W, strain pre9, stronger effect = lower value 1.04 | locus YGR252W, strain gcn5, stronger effect = lower value 1.17 | locus YHR013C, strain ard1, stronger effect = lower value 1.05 | locus YHR027C, strain rpn1, stronger effect = lower value 1.06 | locus YHR030C, strain SLT2, stronger effect = lower value 1.02 | locus YHR079C, strain IRE1 (second series), stronger effect = lower value 1.01 | locus YHR079C, strain IRE1, stronger effect = lower value 1.04 | locus YHR094C, strain hxt1, stronger effect = lower value 1.01 | locus YHR129C, strain ARP1, stronger effect = lower value 1.02 | locus YHR142W, strain chs7, stronger effect = lower value 1.06 | locus YHR200W, strain rpn10, stronger effect = lower value 1.04 | locus YIL066C, strain RNR3, stronger effect = lower value 1.02 | locus YIL073C, strain SPO22, stronger effect = lower value 1.12 | locus YIL125W, strain kgd1, stronger effect = lower value 1.01 | locus YIR030C, strain dcg1, stronger effect = lower value 1.01 | locus YJL092W, strain hpr5, stronger effect = lower value 1.04 | locus YJL095W, strain BCK1 (second series), stronger effect = lower value 1.03 | locus YJL095W, strain BCK1, stronger effect = lower value 1.08 and 1.04 | locus YJL115W, strain asf1, stronger effect = lower value 1.04 | locus YJL129C, strain trk1, stronger effect = lower value 1.08 | locus YJL134W, strain LCB3, stronger effect = lower value 1.02 | locus YJL154C, strain vps35, stronger effect = lower value 1.03 | locus YJL164C, strain tpk1, stronger effect = lower value 1.04 | locus YJL166W, strain qcr8, stronger effect = lower value 1.05 | locus YJL168C, strain set2, stronger effect = lower value 1.02 | locus YJL187C, strain SWE1 (second series), stronger effect = lower value 1.06 | locus YJL187C, strain SWE1, stronger effect = lower value 1.05 | locus YJR043C, strain POL32, stronger effect = lower value 1.04 | locus YJR066W, strain TOR1, stronger effect = lower value 0.961 | locus YKL009W, strain mrt4, stronger effect = lower value 1.01 | locus YKL068W, stronger effect = lower value 1 | locus YKL085W, strain MDH1 (second series), stronger effect = lower value 1 | locus YKL085W, strain MDH1, stronger effect = lower value 1 | locus YKL160W, strain elf1, stronger effect = lower value 1.02 | locus YKR001C, strain vps1, stronger effect = lower value 1.1 | locus YKR026C, strain gcn3, stronger effect = lower value 1.04 | locus YKR091W, strain srl3, stronger effect = lower value 1.02 | locus YLL001W, strain dnm1, stronger effect = lower value 1.01 | locus YLL026W, stronger effect = lower value 1.04 | locus YLL041C, strain sdh2, stronger effect = lower value 1.03 | locus YLR027C, strain aat2, stronger effect = lower value 1.05 | locus YLR039C, strain RIC1, stronger effect = lower value 1.2 | locus YLR058C, strain SHM2, stronger effect = lower value 1.05 | locus YLR102C, strain apc9, stronger effect = lower value 1.01 | locus YLR113W, strain HOG1, stronger effect = lower value 1.03 | locus YLR221C, strain rsa3, stronger effect = lower value 1.07 | locus YLR258W, strain gsy2, stronger effect = lower value 1.05 | locus YLR262C, strain YPT6 (second series), stronger effect = lower value 1.06 | locus YLR268W, strain sec22, stronger effect = lower value 1.04 | locus YLR320W, strain mms22, stronger effect = lower value 1.07 | locus YLR342W, strain FKS1 (second series), stronger effect = lower value 1.09 | locus YLR342W, strain FKS1, stronger effect = lower value 1.05 | locus YLR357W, strain rsc2, stronger effect = lower value 1.07 | locus YLR370C, strain arc18, stronger effect = lower value 1.04 | locus YLR371W, strain rom2, stronger effect = lower value 0.999 | locus YLR384C, strain iki3, stronger effect = lower value 1.05 | locus YLR418C, strain cdc73, stronger effect = lower value 1.11 | locus YML016C, strain PPZ1, stronger effect = lower value 1.01 | locus YML032C, strain rad52, stronger effect = lower value 1.04 | locus YML120C, strain ndi1, stronger effect = lower value 1.03 | locus YML124C, strain tub3, stronger effect = lower value 0.999 | locus YMR058W, strain fet3, stronger effect = lower value 1.05 | locus YMR078C, strain ctf18, stronger effect = lower value 1.01 | locus YMR125W, strain sto1, stronger effect = lower value 1.05 | locus YMR129W, stronger effect = lower value 1.02 | locus YMR205C, strain PFK2, stronger effect = lower value 1.06 | locus YMR223W, strain ubp8, stronger effect = lower value 1.05 | locus YMR231W, strain pep5, stronger effect = lower value 1.04 | locus YMR263W, strain SAP30, stronger effect = lower value 1.02 | locus YMR307W, strain GAS1, stronger effect = lower value 1.1 | locus YNL067W, strain RPL9B, stronger effect = lower value 1.03 | locus YNL071W, strain lat1, stronger effect = lower value 1.04 | locus YNL128W, strain TEP1, stronger effect = lower value 1.04 | locus YNL153C, strain GIM3, stronger effect = lower value 1.05 | locus YNL183C, strain NPR1, stronger effect = lower value 0.975 | locus YNL209W, strain ssb2, stronger effect = lower value 1.03 | locus YNL233W, strain BNI4, stronger effect = lower value 1.07 | locus YNL248C, strain rpa49, stronger effect = lower value 1.05 | locus YNL250W, strain rad50, stronger effect = lower value 1.04 | locus YNL271C, strain bni1, stronger effect = lower value 1.03 | locus YNL298W, strain CLA4, stronger effect = lower value 1.01 | locus YNL307C, strain MCK1, stronger effect = lower value 1.01 | locus YNL322C, strain KRE1 (second series), stronger effect = lower value 1.04 | locus YNL322C, strain KRE1, stronger effect = lower value 1.02 | locus YNR049C, strain mso1, stronger effect = lower value 1.04 | locus YNR052C, strain pop2, stronger effect = lower value 1.03 | locus YOL006C, strain TOP1, stronger effect = lower value 1.19 | locus YOL012C, strain htz1 1 | locus YOL147C, strain pex11, stronger effect = lower value 1.02 | locus YOR001W, strain rrp6, stronger effect = lower value 1.08 | locus YOR061W, strain CKA2, stronger effect = lower value 1.02 | locus YOR069W, strain VPS5, stronger effect = lower value 1.02 | locus YOR070C, strain gyp1, stronger effect = lower value 1.05 | locus YOR080W, strain dia2, stronger effect = lower value 1.03 | locus YOR083W, strain WHI5, stronger effect = lower value 1.03 | locus YOR106W, strain vam3, stronger effect = lower value 1.04 | locus YOR136W, strain idh2, stronger effect = lower value 1 | locus YOR144C, strain elg1, stronger effect = lower value 1.01 | locus YOR184W, strain ser1, stronger effect = lower value 1.05 | locus YOR231W, strain MKK1, stronger effect = lower value 1.05 | locus YOR265W, strain rbl2, stronger effect = lower value 1.04 | locus YOR270C, strain vph1, stronger effect = lower value 1.14 | locus YOR290C, strain snf2, stronger effect = lower value 1.04 | locus YOR316C, strain cot1, stronger effect = lower value 1 | locus YPL051W, strain arl3, stronger effect = lower value 1.05 | locus YPL055C, strain LGE1, stronger effect = lower value 1.06 | locus YPL078C, strain atp4, stronger effect = lower value 1.02 | locus YPL106C, strain sse1, stronger effect = lower value 1.02 | locus YPL240C, strain hsp82, stronger effect = lower value 1.03 | locus YPL256C, strain CLN2, stronger effect = lower value 1.04 | locus YPR119W, strain clb2, stronger effect = lower value 1.02 | locus YPR141C, strain kar3, stronger effect = lower value 0.991 | locus YPR163C, strain tif3, stronger effect = lower value 1.04 | locus YPR167C, strain met16, stronger effect = lower value 1 | strain wtn01, stronger effect = lower value 1.04
